Compound activity from PubChem BioAssay.
HEK293 tox = Cytotoxic Profiling in HEK 293 Cell Line of Diverse Libraries Using Quantitative High-Throughput Screening; HEK 293 viability, ATP luminescence (CellTiter-Glo), 48-72 h; Potency, µM (series often up to 115 µM), for the others: at the top dose activity change, negative = cytotoxicity, actives largely listed as inhibitors; 94,000 tested, 6.6% active; also: nearly all actives have a fitted effect of over 60% in size
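250 HEK 293 cells/well; compound by pintool; incubated 48 or 72 hr at 37 degree Celsius; CellTiter-Glo added, 10 min RT, luminescence imaged.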
FLuc inh = Firefly luciferase inhibition profiling of diverse chemical library using quantitative high-throughput screening; purified P. pyralis luciferase, luminescence, biochemical; Potency, µM (doses to about 115 µM), actives largely listed as inhibitors; 76,000 tested, 2.5% active; Luciferin 4-monooxygenase (Photinus pyralis), P08659; also: nearly all actives have a fitted effect of over 65% in size
Target sequence (P08659 whole entry, looked up): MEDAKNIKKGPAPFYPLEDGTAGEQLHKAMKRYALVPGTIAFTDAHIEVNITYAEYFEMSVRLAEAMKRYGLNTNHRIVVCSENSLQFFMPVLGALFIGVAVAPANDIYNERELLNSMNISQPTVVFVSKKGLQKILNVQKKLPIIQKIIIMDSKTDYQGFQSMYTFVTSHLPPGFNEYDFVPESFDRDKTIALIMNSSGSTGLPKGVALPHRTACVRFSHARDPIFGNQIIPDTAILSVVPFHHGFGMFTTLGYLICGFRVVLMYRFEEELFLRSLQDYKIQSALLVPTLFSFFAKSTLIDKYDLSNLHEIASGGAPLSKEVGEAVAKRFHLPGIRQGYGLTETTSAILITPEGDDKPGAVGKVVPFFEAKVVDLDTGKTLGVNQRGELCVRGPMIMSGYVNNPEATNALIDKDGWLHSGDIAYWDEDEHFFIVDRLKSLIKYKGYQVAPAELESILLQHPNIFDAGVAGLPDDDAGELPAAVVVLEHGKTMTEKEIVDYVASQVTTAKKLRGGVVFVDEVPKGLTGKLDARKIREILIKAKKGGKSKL
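Cell-free enzyme assay, 10nM P. pyralis luciferase, luciferin and ATP each at 10uM. Inhibition profiled over a 6-point titration, read as luminescence.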
NPR1 antag = Natriuretic polypeptide receptor (hNpr1) antagonism - Primary qHTS; HEK293 hNpr1 GloSensor cGMP, ANP-stimulated luminescence; Atrial natriuretic peptide receptor 1 (Homo sapiens), P16066; 76,000 tested, 1.6% active; Potency, µM (doses to about 46.3 µM), for the others: at the top dose activity change, negative = inhibition, most hits filed as inhibitors; calls by dose curve; also: nearly all actives have a fitted effect of over 60% in size
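HEK293 cells stably expressing human Npr1 and cGMP GloSensor pGS-40F, loaded 2 h with 2% GloSensor reagent, given compound 30 min at room temperature. Luminescence read before and 20 min after 0.1 nM hNppA.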
GPT2 inhibitor = Primary qHTS assay for inhibitors of Glutamate pyruvate transaminase 2 (GPT2). AID 1671188, 2021. Potency, µM (series often up to 57.7 µM), without a hit: at the top dose activity change, negative = inhibition, hits mostly inhibitors. 100,000 tested, 0.25% active. Recombinant GPT2, coupled pyruvate oxidase/HRP Amplex Red fluorescence; also: nearly all actives have a fitted effect of over 60% in size
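Fluorescence of coupled pyruvate oxidase/HRP/Amplex Red system (50uM Amplex, 30 min, dark) reports pyruvate formed by GPT2. Enzyme reaction: 10ng/uL GPT2, 2mM L-alanine, 250uM a-KG, 30 min room temperature, pH 7.5; 50uM AOA control.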
NIH3T3 tox = Cytotoxic Profiling in NIH 3T3 Cell Line of Diverse Libraries Using Quantitative High-Throughput Screening. AID 1345082, 2018. Potency, µM (top dose mostly 96.7 µM), for the others: top-dose activity change, negative = cytotoxicity, actives largely listed as inhibitors. 94,000 tested, 4.3% active. NIH 3T3 viability, CellTiter-Glo ATP luminescence, 48-72 h; also: nearly all actives have a fitted effect of over 55% in size
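First NIH 3T3 cells are plated at 400 cells/well; next compound is pinned in; then plates incubate 48 or 72 hr at 37 °C; finally CellTiter-Glo is added and luminescence read after 10 min.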
Starred values were filed as active, the others as inactive; i = inactive; ? = inconclusive; . = no result shown; [ ] = another dose, or the depositor's remark. Compounds with a hit are over-represented: about 10% of the library has one in this group of screens. Unless noted, calls follow the shape of the dose curve; as a rule, active = well fitted curve in the direction sought with a large enough effect; inconclusive = small, poorly fitted or top-dose-only effect, or another doubt; inactive = no such curve, though single readings can be large; an effect the other way counts as inactive or inconclusive. % is scaled to controls: 0 for no effect and ±100 for the full control effect; potency is read from the fitted curve at half-maximal effect.

SMILES	HEK293 tox	FLuc inh	NPR1 antag	GPT2 inhibitor	NIH3T3 tox
CC[C@H]1CN2CC[C@H]1C[C@@H]2CNCc1ccc(-c2ccccc2)cc1	25.1µM*	i	-16.4%[70.6 µM]	-7.9%[88.5 µM]	28.2µM*
CCCS(=O)(=O)NC[C@H]1C[C@@H]2CCN1C[C@@H]2c1cc(C(CC)CC)nc(-c2ccncc2)n1	?	i	?	-16.9%	?
COc1ccc(CNC[C@H]2C[C@@H]3CCN2C[C@@H]3c2cc(-c3ccc(F)cc3)nn2C)cc1	44.7µM*	i	0.9%[70.6 µM]	-10.1%[88.5 µM]	89.1µM*
C#C[C@H]1CN2CC[C@H]1C[C@@H]2CNC(=O)Nc1ccc(C(C)=O)cc1	?	i	4.0%[70.6 µM]	4.6%[88.5 µM]	?
O=C(O)C1=NOC2CN(Cc3ccccn3)CC12 (stereo not given)	i	.	.	-8.8%[88.5 µM]	i
Cc1nc(-c2ccco2)cc([C@H]2CN3CC[C@H]2C[C@@H]3CNCC2CCCCC2)n1	112µM*	i	-20.7%[70.6 µM]	-25.1%[88.5 µM]	89.1µM*
Cn1nc(-c2cccs2)cc1[C@H]1CN2CC[C@H]1C[C@@H]2COC(=O)Nc1ccccc1	44.7µM*	i	-16.0%[70.6 µM]	i	35.5µM*
CCC(CC)c1cc([C@H]2CN3CC[C@H]2C[C@@H]3CNC(=O)Nc2ccc(OC)cc2)nc(-c2ccncc2)n1	31.6µM*	i	-7.0%	i	?
CN1CCN(C(=O)Cc2c[nH]c3ncc(-c4cccc(Cl)c4)cc23)CC1	89.1µM*	i	-23.4%[70.6 µM]	?	50.1µM*
CCOC(=O)[C@H]1CN(C(=O)CCc2ccccc2)[C@]2(C)C(=O)N(CC3CC3)c3ccccc3[C@H]12	?	.	.	-6.3%[27.3 µM]	?
O=C(c1ccncc1)N1C2CCC1CN(Cc1cccnc1)C2	-21.0%	.	.	i	-24.6%
CN1CCN(C[C@H]2CN3CC[C@H]2C[C@@H]3CNC(=O)Nc2ccccc2)CC1	3.9%[172 µM]	i	4.4%[70.6 µM]	1.5%[88.5 µM]	?
CC[C@H]1CN2CC[C@H]1C[C@@H]2CNCc1ccc(OC)cc1	?	i	-4.0%[70.6 µM]	i	-24.0%[230 µM]
COc1cc(CC(C)N)c(OC)cc1Br (stereo not given)	.	.	.	i	.
CCC(CC)c1cc([C@H]2CN3CC[C@H]2C[C@@H]3CNC(=O)CSCC(=O)O)nc(-c2ccncc2)n1	?	i	0.6%	i	?
O=C(NC1CCCCC1)OC[C@H]1C[C@@H]2CCN1C[C@@H]2c1cc(C2CCCC2)nc(-c2ccncc2)n1	?	i	?	-21.3%	?
C=C[C@H]1CN2CC[C@H]1C[C@@H]2CNC(=O)Nc1cc(OC)cc(OC)c1	-4.5%[172 µM]	i	-0.2%[70.6 µM]	3.9%[88.5 µM]	?
COc1cc2c(cc1OCc1ccccc1)NC(=O)C21CCN(Cc2ccccc2)CC1	31.6µM*	i	-25.2%[70.6 µM]	1.3%[88.5 µM]	31.6µM*
COc1ccc(-c2cc([C@H]3CN4CC[C@H]3C[C@@H]4CNC(=O)Nc3ccccc3)n(C)n2)cc1	?	i	1.8%	i	79.4µM*
COc1cc2c(cc1OCc1ccccc1)NC(=O)C21CCN(Cc2c(C)noc2C)CC1	25.1µM*	?	?	-20.7%	?
O=c1[nH]c2ccccc2n1C1CCNCC1	.	.	.	0.0%	.
COc1cc2c(cc1OCc1ccccc1)N(C(=O)c1ccncc1)CC21CCN(C)CC1	?	i	1.4%	4.0%	-25.9%
Cc1nc(-c2ccccc2Br)cc([C@H]2CN3CC[C@H]2C[C@@H]3CNC(=O)c2ccc(N(C)C)cc2)n1	28.2µM*	i	-8.1%	i	?
COc1cc2c(cc1OC1CCCC1)NC(=O)C21CCN(Cc2ccncc2)CC1	?	i	-5.9%[70.6 µM]	-0.8%[88.5 µM]	?
Cn1nc(-c2ccccc2)cc1[C@H]1CN2CC[C@H]1C[C@@H]2CNC(=O)Nc1ccccc1	50.1µM*	i	-0.3%[70.6 µM]	1.0%[88.5 µM]	50.1µM*
SMILES	HEK293 tox	FLuc inh	NPR1 antag	GPT2 inhibitor	NIH3T3 tox
CCN1C[C@@]2(COC)C3[C@@H](OC)C4[C@@H]1C3([C@@H]1C[C@]3(O)[C@H](OC(=O)c5ccccc5)[C@@H]1[C@]4(OC(C)=O)[C@@H](O)[C@@H]3OC)[C@H](OC)C[C@H]2O	.	.	.	i	.
CN1CCN(C(=O)Cc2c[nH]c3ncc(-c4ccc5c(c4)OCO5)cc23)CC1	?	22.4µM*	-1.1%[70.6 µM]	-4.0%[88.5 µM]	?
COc1cc2c(cc1OCC1CC1)NC(=O)C21CCN(C(C)=O)CC1	-0.8%[172 µM]	i	2.6%[70.6 µM]	1.9%[88.5 µM]	?
O=C(NC1CCCC1)N1[C@H]2CC[C@@H]1c1cncnc1C2	i	i	2.7%	i	i
Cc1nc(-c2ccccc2Br)cc([C@H]2CN3CC[C@H]2C[C@@H]3CNC(=O)c2ccc(C(C)(C)C)cc2)n1	10µM*	i	-11.7%	0.5%	25.1µM*
CS(=O)(=O)N1C[C@H]2CCNC[C@H]21	4.3%	i	2.8%	-5.6%	-9.0%
COc1ccc2c(c1)C1(CCN(C(=O)COc3ccc(Cl)cc3)C1)C(=O)N2C (stereo not given)	-21.1%	28.2µM*	-18.8%	4.9%	?
COc1ccc(-c2cc([C@H]3CN4CC[C@H]3C[C@@H]4CNS(=O)(=O)c3ccccc3)n(C)n2)cc1OC	?	i	-1.5%	i	?
O=C(Nc1cccc(C(F)(F)F)c1)OC[C@H]1C[C@@H]2CCN1C[C@@H]2c1cc(C2CCCC2)nc(-c2ccncc2)n1	3.98µM*	i	?	4.6%	?
C#C[C@H]1CN2CC[C@H]1C[C@@H]2CNC(=O)c1ccc(C#N)cc1	-0.4%[172 µM]	i	4.6%[70.6 µM]	-3.7%[88.5 µM]	-0.2%[138 µM]
COc1ccc(S(=O)(=O)NC[C@H]2C[C@@H]3CCN2C[C@@H]3CN2CCc3ccccc32)cc1	28.2µM*	i	1.8%[70.6 µM]	-17.6%[88.5 µM]	39.8µM*
C=C[C@H]1CN2CC[C@H]1C[C@@H]2CNCc1cccc(Cl)c1	?	i	-13.7%[70.6 µM]	i	?
Cn1nc(C2CCCCC2)cc1[C@H]1CN2CC[C@H]1C[C@@H]2CNC(=O)COc1ccccc1	44.7µM*	i	-0.3%	i	?
COc1ccc2c(c1OC)CN1CCc3cc4c(cc3C1C2)OCO4 (stereo not given)	.	.	.	-9.9%	.
COc1cc2c(cc1OCc1ccccc1)NC(=O)C21CCN(C(C)=O)CC1	?	?	-3.0%[70.6 µM]	-21.3%[88.5 µM]	39.8µM*
CN(C[C@H]1CN2CC[C@H]1C[C@@H]2CNC(=O)c1ccc(C(F)(F)F)cc1)c1ccccc1	28.2µM*	i	?	1.2%[88.5 µM]	44.7µM*
